Here are results for 32 molecules from PubChem BioAssay (NCATS).

The subject of experiment [1] is Zika virus NS2B-NS3 protease (linked construct). As to the kind of experiment: Primary screen NINDS Rhodamine qHTS for Zika virus inhibitors (AID 1347160). Note: nearly all actives have a fitted effect of over 55% in size. Note: potency is the fitted concentration of half-maximal effect. The essentials: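 In 10 mM Tris-HCl pH 8.0 containing 0.01% Tween 20, linked NS2B-NS3 protease (25 nM final) is exposed to test compounds for 15 min. Cleavage of 1.5 microM Rhodamine110 substrate is tracked by fluorescence over 15 min.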

Experiment [2] relates to Zika virus NS2B-NS3 protease (linked). As to the kind of experiment: 384 well plate NINDS AMC confirmatory qHTS for Zika virus inhibitors (AID 1347163). Note: potency is the fitted concentration of half-maximal effect; nearly all actives have a fitted effect of over 50% in size. In a few lines: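 Linked protease 5/30/60 nM final; cpds up to 1 mM final, ~15 min preinc. Substrate Ac-VKTGKR-AMC 30 microM final. RT, dark, 25 min; FI ex 355/em 460; normalized to no-enzyme/no-inhibitor ctrls.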
The test system of experiment [3] is Zika virus NS2B-NS3 protease (linked construct). Kind of experiment: 384 well plate NINDS Rhodamine confirmatory qHTS for Zika virus inhibitors (AID 1347164).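 Note: fluorescence from protease cleavage of Ac-LKRR-rhodamine 110 substrate; potency is the fitted concentration of half-maximal effect; nearly all actives have a fitted effect of over 65% in size.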 In a few lines: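 Fluorescence at 485/538 nm was measured 25 minutes after adding 10 microM Ac-LKRR-Rd substrate, in the dark at room temperature. The protease (5, 30 or 60 nM final) had been preincubated ~15 minutes with compound; aprotinin as control.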

The nature of experiment [4]: Vero cells viability qHTS for Zika virus inhibitors (AID 1347167). In a few lines:
(§1)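 Counter-screen for cytotoxicity of hits from NS2B-NS3 protease qHTS. Overnight-attached cells (2.5 x 10^5 cells/mL, DMEM/4% FBS) were dosed in titration, incubated 24 to 48 hours, then assayed by CellTiter Glo.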
For orientation: qHTS replaces the single test concentration by a dilution series.

Experiment [5] in a line: HepG2 cells viability qHTS for Zika virus inhibitors (AID 1347168). In a few lines:
as §1

Experiment [6] can be described thus: qHTS to identify inhibitors of the type 1 interferon - major histocompatibility complex class I in skeletal muscle: primary screen against the NCATS Mechanism Interrogation Plate v5.0 (MIPE) Libary (AID 1347411). Note: nearly all actives have a fitted effect of over 65% in size. Note: potency is the fitted concentration of half-maximal effect. The essentials:
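Immortalized human C25cl48 myoblasts with HiBit knocked into endogenous HLA-B*08:01 were stimulated with 4.0 ng/ml IFN-beta and exposed to compounds (11-point 1:3 titration, top 46 uM final) for 24 hrs at 37 C; HiBiT lytic luminescence measured.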

Experiment [7] deals with Calcium and integrin-binding protein 1 (Homo sapiens) (UniProt Q99828). As to the kind of experiment: Primary qHTS for Identification of Calcium Integrin Binding Protein 1 (CIB1) Competitor (AID 1508620). Note: top concentration of the series differs between compounds. The essentials:
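Fluorescence polarization competition: CIB1-GST (1 uM final) preincubated with compound 15 min at room temperature, then FITC-labeled alphaIIb peptide (100 nM final) added for another 15 min. Polarization read at Ex 480/Em 540.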

The target is the same in experiment [8]. Kind of experiment: Confirmatory qHTS for Identification of Calcium Integrin Binding Protein 1 (CIB1) Competitor (AID 1508617). Note: nearly all actives have a fitted effect of over 65% in size. Note: potency is the fitted concentration of half-maximal effect. The essentials: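 Compounds at up to 114 uM final met 1 uM GST-tagged CIB1 for 15 min at room temperature (HEPES pH 7.4, 5 mM CaCl2). FITC-labelled alphaIIb peptide, 100 nM, added; polarization read after 15 min more.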

Records with an inconclusive call do not appear. A call without a number means that no potency is given here. Unmarked numbers belong to inactive results. Activity calls are given as the source filed them. Calls come from the whole dose curve; as a rule, active = well fitted curve in the direction sought with a large enough effect; inconclusive = small, poorly fitted or top-dose-only effect, or another doubt; inactive = no such curve, though single readings can be large; an effect the other way counts as inactive or inconclusive.

Calcium and integrin-binding protein 1 (Homo sapiens), sequence (Q99828 whole entry, looked up): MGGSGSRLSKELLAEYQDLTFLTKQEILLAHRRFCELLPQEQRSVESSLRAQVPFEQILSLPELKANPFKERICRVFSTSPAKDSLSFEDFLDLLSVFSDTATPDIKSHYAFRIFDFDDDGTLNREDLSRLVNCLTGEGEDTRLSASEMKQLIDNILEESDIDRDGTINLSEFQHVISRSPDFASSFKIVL

Turning to `O=C(O)C1(Cc2cccc(Nc3nccs3)n2)CCC(Oc2cccc(Cl)c2F)CC1` (stereo not given), the results for the Potency in experiment [1], in experiment [2] and in experiment [3] were 4.47 µM (active), 3.16 µM (active) and 14.1 µM (active), respectively. For the same molecule, the Potency result in experiment [4], in experiment [5] and in experiment [6] was “inactive” in each case. Moreover, the result in experiment [7] was inactive.
As to `CC1(O)CC(c2nc(-c3ccc4ccc(-c5ccccc5)nc4c3)c3c(N)nccn23)C1` (stereo not given), the Potency result in experiment [1] was “inactive”.
`CCCNC(=O)Nc1ccc(Oc2ncnc3cc(OC)c(OC)cc23)cc1Cl`: the Potency result in experiment [1] and in experiment [6] was “inactive” each time.
Regarding `Cc1nc(Nc2n[nH]c3c2CN(C(=O)N[C@H](CN(C)C)c2ccccc2)C3(C)C)c2sccc2n1`, the Potency result in experiment [1] is “inactive”. In addition, the Potency in experiment [6] is 0.0523 µM (active).
For `OCc1ccc(-c2ccc(-c3ccc(CO)s3)o2)s1`, the Potency entry in experiment [1] and in experiment [8] was “inactive” in each case. In addition, the Potency in experiment [6] was 33 µM (active). Further, the outcome in experiment [7] was inactive.
Consider `O=C(Nc1cn[nH]c1-c1nc2ccc(CN3CCOCC3)cc2[nH]1)NC1CC1`, for which, in experiment [1], the Potency result was “inactive”. Further, the Potency in experiment [6] was 3.3 µM (active).
Regarding `COCCOc1ccc2c(c1)ncn2-c1ccc2cccc(N3CCC(N)CC3)c2n1`, the Potency result in experiment [1] was “inactive”. Moreover, in experiment [6], the Potency was 1.86 µM (active). Moreover, in experiment [7], the result was inactive.
In the case of `CC1COC2(CCN(c3nc(=O)c4cc(C(F)(F)F)cc([N+](=O)[O-])c4s3)CC2)O1` (stereo not given), the Potency result in experiment [1] and in experiment [6] was “inactive” throughout. The result in experiment [7] was inactive.
In the case of `CC(C)c1cc(-c2n[nH]c(=O)n2-c2ccc3c(ccn3C)c2)c(O)cc1O`, the Potency result in experiment [1] is “inactive”. Further, the Potency in experiment [6] was 0.0262 µM (active). The outcome in experiment [7] was inactive.
Take `C=CC(=O)Nc1cccc(Oc2nc(Nc3ccc(N4CCN(C)CC4)cc3)ncc2Cl)c1`: the Potency result in experiment [1] was “inactive”. Besides, the Potency in experiment [6] is 16.5 µM (active). Also, the result in experiment [7] was inactive.
Regarding `CNC(=O)c1cc(Oc2ccc(NC(=O)Nc3cc(C(C)(C)C)nn3-c3ccc4ncccc4c3)c(F)c2)ccn1`, in experiment [1], the Potency entry is “inactive”. In experiment [6], the Potency was 8.29 µM (active). The outcome in experiment [7] was inactive.
Turning to `CNC(=O)c1nn(C)c2c1C(C)(C)Cc1cnc(Nc3ccc(N4CCN(C)CC4)cc3)nc1-2`, the Potency entry in experiment [1] is “inactive”. In addition, the Potency in experiment [6] was 5.23 µM (active). Further, the result in experiment [7] was inactive.
`CNC(=O)CN1CCC(Oc2cc3c(Nc4cccc(Cl)c4F)ncnc3cc2OC)CC1`: the Potency entry in experiment [1] and in experiment [6] was “inactive” each time. In experiment [7], the result was inactive.
In the case of `CCCCCCCCCC(=O)N[C@@H](Cc1c[nH]c2ccccc12)C(=O)N[C@H](CC(N)=O)C(=O)N[C@@H](CC(=O)O)C(=O)N[C@@H]1C(=O)NCC(=O)N[C@@H](CCCN)C(=O)N[C@@H](CC(=O)O)C(=O)N[C@H](C)C(=O)N[C@@H](CC(=O)O)C(=O)NCC(=O)N[C@H](CO)C(=O)N[C@@H]([C@@H](C)CC(=O)O)C(=O)N[C@@H](CC(=O)c2ccccc2N)C(=O)O[C@@H]1C`, the Potency entry in experiment [1] and in experiment [6] was “inactive” throughout. For the same molecule, the result in experiment [7] was inactive.
`Nc1ccccc1NC(=O)c1ccc(CNc2nccc(-c3cccnc3)n2)cc1`: the Potency result in experiment [1] was “inactive”. Further, the Potency in experiment [6] was 7.39 µM (active). Besides, the result in experiment [7] was inactive.
Take `Cc1cc(Nc2cc(CN3CCOCC3)c3nc(C)c(Cc4ccc(Cl)cc4F)n3n2)n[nH]1`: the Potency result in experiment [1] was “inactive”. The Potency in experiment [6] is 5.23 µM (active). Besides, in experiment [7], the outcome was inactive.
For `C1Cc2[nH]nc(-c3nn[nH]n3)c2C1`, the Potency result in experiment [1] and in experiment [6] was “inactive” in each case. For the same molecule, the outcome in experiment [7] was inactive.
`C[C@@H]1COC(Nc2ccc3ncnc(Nc4ccc(OCc5nccs5)c(Cl)c4)c3c2)=N1`: the Potency result in experiment [1] is “inactive”. Further, the Potency in experiment [6] is 16.5 µM (active). Moreover, the result in experiment [7] was inactive.
Regarding `Cc1c(NC(=O)OC[C@@H]2COCCN2)cn2ncnc(Nc3ccc4c(cnn4Cc4cccc(F)c4)c3)c12`, the Potency entry in experiment [1] and in experiment [6] was “inactive” in each case. In addition, the result in experiment [7] was inactive.
As to `Cc1cn(-c2cc(NC(=O)c3ccc(C)c(Nc4nccc(-c5cccnc5)n4)c3)cc(C(F)(F)F)c2)cn1`, the Potency result in experiment [1] and in experiment [6] was “inactive” in each case. In experiment [7], the outcome was inactive.
For the molecule `Cc1ccc2nc(NC(=O)CSc3nc4c(c(=O)n3-c3ccccc3)SCC4)sc2c1`, the Potency entry in experiment [1] and in experiment [6] was “inactive” throughout. For the same molecule, in experiment [7], the outcome was inactive.
For the molecule `C=CCn1c(=O)c2cnc(Nc3ccc(N4CCN(C)CC4)cc3)nc2n1-c1cccc(C(C)(C)O)n1`, the Potency entry in experiment [1] and in experiment [6] was “inactive” throughout. Also, the result in experiment [7] was inactive.
On to `CCCn1c(=O)c2[nH]c(-c3cnn(Cc4cccc(C(F)(F)F)c4)c3)nc2n(CC)c1=O`, for which the Potency result in experiment [1] and in experiment [6] was “inactive” in each case. The outcome in experiment [7] was inactive.
In the case of `Cc1[nH]nc2ccc(-c3cncc(OC[C@@H](N)Cc4ccccc4)c3)cc12`, the Potency result in experiment [1] was “inactive”. Besides, the Potency in experiment [6] was 1.86 µM (active). Also, the result in experiment [7] was inactive.
With `Cc1ccc(C(N)=O)cc1Nc1nccc(-c2cn(C(C)C)c3cnccc23)n1`, the Potency entry in experiment [1] is “inactive”. Moreover, in experiment [6], the Potency was 8.29 µM (active). For the same molecule, the outcome in experiment [7] was inactive.
With `Cn1cc(-c2[nH]c3cc(NC(=O)[C@H](N)C4CCCCC4)cc4c3c2C=NNC4=O)cn1`, the Potency result in experiment [1] is “inactive”. Besides, the Potency in experiment [8] is 50.1 µM (active).
As for `COc1ccc(OC)c(-c2nnc3ccc(-c4ccc(OC)c(O[C@@H]5CCOC5)c4)nn23)c1`, the Potency result in experiment [1] and in experiment [6] was “inactive” each time. Further, the outcome in experiment [7] was inactive.
As to `COc1cc2nccc(Oc3ccc(NC(=O)C4(C(=O)Nc5ccc(F)cc5)CC4)cc3)c2cc1OC`, the Potency entry in experiment [1] is “inactive”. For the same molecule, in experiment [6], the Potency was 8.29 µM (active). Also, the outcome in experiment [7] was inactive.
Turning to `O=C(c1ccc(Nc2nccc(-c3cc4ccccc4s3)n2)cc1)N1CCC(N2CCCC2)CC1`, the Potency result in experiment [1] was “inactive”. Besides, the Potency in experiment [6] was 5.23 µM (active). Moreover, the outcome in experiment [7] was inactive.
As for `CNC(=O)c1c(F)cccc1Nc1nc(Nc2cc3c(cc2OC)CCN3C(=O)CN(C)C)nc2[nH]ccc12`, in experiment [1], the Potency entry was “inactive”. Further, in experiment [6], the Potency was 7.39 µM (active). Further, in experiment [7], the result was inactive.
As for `Nc1cccc(-c2cc3c(Oc4cccc(O)c4)ncnc3[nH]2)c1`, the Potency result in experiment [1] is “inactive”. The Potency in experiment [6] is 13.1 µM (active). In experiment [7], the result was inactive.
Regarding `Cc1ccc(CN2CCNCC2)cc1NC(=O)CNc1ccc(F)c(F)c1`, the Potency entry in experiment [1] and in experiment [6] was “inactive” throughout. Moreover, in experiment [7], the result was inactive.
